Screens (PubChem BioAssay)
This excerpt belongs to a sample that is enriched for hits.
IDE exosite inh = insulin-degrading enzyme (human) exo-site inhibition; P14735; purified IDE, FL-6b probe fluorescence polarization; active compounds read low; z-score at 20 µM; actives 6.3% (n = 17,000); AID 1259349;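 active means z-score of -3 or lower, meaning strong loss of probe binding signal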;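 further: His-tagged human IDE residues 42-1019 made in E. coli with 30 nM FL-6b probe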
Target sequence (P14735 42-1019 limits assumed): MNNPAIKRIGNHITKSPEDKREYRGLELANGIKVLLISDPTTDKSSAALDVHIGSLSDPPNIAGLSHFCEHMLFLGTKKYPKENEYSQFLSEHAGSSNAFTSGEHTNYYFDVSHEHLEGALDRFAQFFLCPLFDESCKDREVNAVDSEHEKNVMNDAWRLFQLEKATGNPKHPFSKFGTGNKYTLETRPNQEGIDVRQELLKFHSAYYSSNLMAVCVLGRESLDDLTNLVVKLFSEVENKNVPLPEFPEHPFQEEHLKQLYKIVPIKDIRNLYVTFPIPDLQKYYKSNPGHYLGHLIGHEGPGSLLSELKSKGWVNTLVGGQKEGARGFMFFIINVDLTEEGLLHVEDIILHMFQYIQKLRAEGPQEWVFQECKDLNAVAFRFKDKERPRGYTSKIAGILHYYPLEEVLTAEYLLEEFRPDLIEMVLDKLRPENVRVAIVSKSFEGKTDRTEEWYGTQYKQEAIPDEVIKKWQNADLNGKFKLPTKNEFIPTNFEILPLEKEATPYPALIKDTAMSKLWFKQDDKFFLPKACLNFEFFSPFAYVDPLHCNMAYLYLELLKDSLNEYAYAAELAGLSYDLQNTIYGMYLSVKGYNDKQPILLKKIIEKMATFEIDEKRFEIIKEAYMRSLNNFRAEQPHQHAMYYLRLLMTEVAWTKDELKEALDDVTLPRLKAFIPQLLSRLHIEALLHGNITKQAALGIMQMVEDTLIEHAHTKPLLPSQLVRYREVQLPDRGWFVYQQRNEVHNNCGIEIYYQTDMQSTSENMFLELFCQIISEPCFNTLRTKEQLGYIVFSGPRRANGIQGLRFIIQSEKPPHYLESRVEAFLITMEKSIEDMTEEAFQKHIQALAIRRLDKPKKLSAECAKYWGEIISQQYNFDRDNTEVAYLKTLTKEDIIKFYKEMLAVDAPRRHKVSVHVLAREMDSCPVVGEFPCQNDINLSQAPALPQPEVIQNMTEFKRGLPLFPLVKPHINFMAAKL
* = called active by the depositor.

SMILES | IDE exosite inh
CO[C@H]1CN(C)C(=O)c2cc(NC(=O)c3ccc(F)cc3)ccc2OC[C@@H](C)N(C(=O)CC2CC2)C[C@@H]1C | 0.596
OC[C@H]1[C@H](c2ccc(C#Cc3ccccc3F)cc2)[C@H]2CN(CC3CCOCC3)CCCCN21 | -0.279
C[C@@H]1CN([C@H](C)CO)C(=O)c2cc(/C=C/c3ccccc3)cnc2O[C@H]1CN(C)S(=O)(=O)c1ccccc1F | -4.63*
CN1CCCCN2[C@H](C1)[C@H](c1ccc(Br)cc1)[C@@H]2CO | 2.13
CCS(=O)(=O)N(C)C[C@@H]1N[C@H](CO)[C@@H]1c1ccc(-c2ccccc2F)cc1 | -0.262
CN(C)C(=O)c1ccc(-c2ccc([C@H]3[C@H](CO)N4C(=O)CN(C(=O)C5CCC5)C[C@@H]34)cc2)cc1 | 2.64
O=C(Nc1cc(F)ccc1F)N1CC(=O)N2[C@@H](CO)[C@H](c3ccc(-c4cccnc4)cc3)[C@@H]2C1 | 1.57
C[C@@H]1CCCCO[C@@H](CN(C)S(=O)(=O)c2cn(C)cn2)[C@H](C)CN([C@@H](C)CO)C(=O)c2cc(NC(=O)Nc3cccc4ccccc34)ccc2O1 | -0.488
CCCC#Cc1ccc([C@H]2[C@@H](CO)N3C(=O)CN(S(=O)(=O)Cc4ccccc4)C[C@H]23)cc1 | 2.96
CCCNC(=O)N(C)C[C@H]1N[C@@H](CO)[C@@H]1c1ccc(C2=CCCCC2)cc1 | 3.99
O=C(Nc1ccccc1F)N1CC(=O)N2[C@H](CO)[C@@H](c3ccc(C#Cc4ccccc4)cc3)[C@H]2C1 | -0.574
N#Cc1cccc(-c2ccc(C3[C@@H]4CN(C(=O)Nc5ccccc5)C[C@H]3N4)cc2)c1 (stereo not given in full) | 3.52
C/C=C/c1ccc(C2[C@@H]3CN(S(=O)(=O)c4cn(C)cn4)C[C@H]2N3)cc1 (stereo not given in full) | -0.388
O=C(Nc1cc(F)ccc1F)N1CC(=O)N2[C@H](CO)[C@H](c3ccc(-c4cccnc4)cc3)[C@H]2C1 | -4.47*
C[C@H]1CN([C@@H](C)CO)C(=O)c2ccccc2-c2ccccc2CO[C@H]1CN(C)Cc1ccc(Oc2ccccc2)cc1 | -0.684
COc1ccccc1-c1ccc([C@H]2[C@@H](CO)N3CCCCN(S(=O)(=O)c4cn(C)cn4)C[C@H]23)cc1 | -9.3*
N#C[C@H]1[C@H](c2ccc(C#Cc3ccccc3F)cc2)[C@H](CO)N1C(=O)C1CC1 | -1.25
O=C(Nc1cccc(Cl)c1)N[C@@H]1CC[C@H](CCn2cc(Cc3ccccc3)nn2)O[C@H]1CO | -0.155
COc1cccc(-c2ccc([C@H]3[C@@H](CO)N4C(=O)CN(C(=O)C5CCOCC5)C[C@@H]34)cc2)c1 | -4.45*
CN(C)CC(=O)N1CC2(C1)[C@@H](c1ccccc1)[C@@H](CO)N2Cc1cc(F)ccc1F | -0.681
COCCN(C[C@H]1[C@H](c2ccccc2)[C@H](CO)N1C(C)=O)C(=O)c1ccncc1 | 1.25
CN(C)C(=O)c1cccc(-c2ccc([C@H]3[C@H](CO)N4C(=O)CN(C(=O)CC5CC5)C[C@@H]34)cc2)c1 | 2.15
CCC(=O)N1CCCCN2[C@H](C1)[C@@H](c1ccc(C#Cc3ccccc3)cc1)[C@@H]2CO | -1.29
COc1ccccc1C#Cc1ccc([C@H]2[C@@H](CO)N(C(=O)C3CCCCC3)[C@H]2C#N)cc1 | -5.06*
O=C(Nc1ccccc1)N1CC(=O)N2[C@H](C1)[C@@H](c1ccc(C#CC3CCCCC3)cc1)[C@@H]2CO | 0.907
SMILES | IDE exosite inh
O=C(CC1CC1)N1CC2(C1)[C@@H](c1ccccc1)[C@H](CO)N2C(=O)c1ccccn1 | -0.564
N#C[C@@H]1[C@H](c2ccccc2/C=C/c2ccccc2)[C@H](CO)N1S(=O)(=O)c1ccccc1 | 3.42
COc1cc(CN2CC3(CCN(S(=O)(=O)c4cn(C)cn4)CC3)c3c(n(C)c4cc(OC)ccc34)[C@@H]2CO)cc(OC)c1 | 0.00769
N#C[C@H]1[C@@H](c2ccccc2-c2cccc(F)c2)[C@H](CO)N1S(=O)(=O)c1cccc(F)c1 | -0.621
COc1cccc(-c2ccc([C@H]3[C@H](CO)N4CCCCN(Cc5cncnc5)C[C@@H]34)cc2)c1 | -3.01*
O=C(c1ccncc1)N1CCCCN2[C@H](CO)[C@@H](c3ccc(C#Cc4ccccn4)cc3)[C@@H]2C1 | -1.88
COc1cccc(-c2ccc([C@@H]3[C@H](CO)N4CCCCN(S(=O)(=O)c5cn(C)cn5)C[C@@H]34)cc2)c1 | -10.7*
COc1cccc(C#Cc2ccc([C@@H]3[C@@H](CO)N4C(=O)CN(C(=O)Cc5ccccc5)C[C@@H]34)cc2)c1 | 0.00208
COc1cccc(C#Cc2ccc3c(c2)[C@H]2[C@H](CCN2C(=O)Cc2ccccc2)[C@@H](CO)N3C)c1 | 2.57
COc1cccc(-c2ccc([C@H]3[C@H](CO)N4C(=O)CN(C(=O)CN5CCOCC5)C[C@@H]34)cc2)c1 | -3.36*
O=C(c1ccncc1)N1CC(=O)N2[C@@H](CO)[C@@H](c3ccc(-c4ccccc4)cc3)[C@@H]2C1 | 3.28
Cc1ccccc1-c1ccc([C@@H]2[C@@H](CO)N3C(=O)CN(C(=O)Nc4ccc(F)cc4)C[C@H]23)cc1 | -1.36
Cc1ccccc1-c1ccc2c(c1)O[C@H](CN(C)C(=O)Nc1ccc(C(F)(F)F)cc1)[C@H](C)CN([C@@H](C)CO)S2(=O)=O | -0.153
COc1cccc(NC(=O)N2CC(=O)N3[C@@H](CO)[C@H](c4ccc(C5=CCCC5)cc4)[C@@H]3C2)c1 | 3.08
O=C(C1CC1)N1CC(=O)N2[C@@H](CO)[C@@H](c3ccc(C#Cc4cccc(F)c4)cc3)[C@@H]2C1 | -4.69*
C/C=C/c1ccc([C@H]2[C@H]3CN(C(=O)Cc4cccnc4)CC(=O)N3[C@H]2CO)cc1 | -0.491
COCC(=O)N1CC(=O)N2[C@H](CO)[C@H](c3ccc(C#CC4CCCCC4)cc3)[C@@H]2C1 | 1.82
CC(C)(O)C#Cc1ccc([C@@H]2[C@H]3CN(S(C)(=O)=O)CCCCN3[C@H]2CO)cc1 | -0.898
CO[C@H]1CC[C@@H]2CCOc3ccc(C#N)cc3C(=O)N(C)C[C@@H](c3ccccc3)CC(=O)N(C)C[C@@H]1O2 | 0.261
COc1ccc2c3c([nH]c2c1)[C@H](CO)N(C(=O)c1cccnc1)CC31CN(Cc2ccccc2)C1 | 1.04
O=C(Nc1ccccc1F)N1CCCCN2[C@@H](CO)[C@@H](c3ccc(/C=C/c4ccccc4)cc3)[C@@H]2C1 | -1.16
C[C@H](CO)N1C[C@H](C)[C@H](CN(C)S(=O)(=O)c2ccc(Cl)cc2)Oc2c(NC(=O)Nc3ccc(F)cc3)cccc2C1=O | 0.971
C/C=C/c1ccc([C@@H]2[C@@H](CO)N[C@@H]2CN(CC(C)C)C(=O)c2ccccn2)cc1 | -2.01
O=C(Cc1ccccn1)N1CC(=O)N2[C@H](C1)[C@H](c1ccc(-c3ccccc3)cc1)[C@@H]2CO | -1.51
CC(C)[C@@H]1CC=CC[C@H](C)Oc2ccccc2C(=O)N(C)[C@@H](Cc2ccccc2)C(=O)N1 (mixture of isomers) | 0.755
SMILES | IDE exosite inh
COc1ccc(-c2ccc(C3[C@@H]4CN(C(=O)c5cnccn5)C[C@H]3N4)cc2)cc1 (stereo not given in full) | 0.244
OC[C@@H]1[C@H](c2ccc(C#Cc3ccccc3)cc2)[C@H]2CN(CC3CCOCC3)CCCCN12 | -4.38*
O=C(Nc1ccc(F)cc1)N1CC(=O)N2[C@@H](CO)[C@@H](c3ccc(-c4ccccc4)cc3)[C@@H]2C1 | -0.633
Cc1ccccc1-c1ccc([C@@H]2[C@@H](CO)N3C(=O)CN(S(C)(=O)=O)C[C@@H]23)cc1 | -12.6*
O=C(NC[C@@H]1[C@@H](c2ccccc2)[C@@H](CO)N1Cc1ccccc1)c1ccccn1 | 2.74
COc1ccc(CN2C[C@@H](O)COC[C@H]3O[C@@H](CC(=O)N(C)C)CC[C@@H]32)cc1 | -0.757
